ULK1 primary: inhibitors of human ULK1 kinase; AID 1259251; 1.9% of 30,000 active; inhibition, % at 5.96 µM; AlphaScreen Atg13 phosphorylation by ULK1, luminescence; O75385; in the data active = inhibition above about 43%;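 note: 0% = median of compound wells and 100% = no enzyme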
ASK1 primary: inhibitors of human ASK1 kinase; Q99683; AlphaScreen MKK6 phosphorylation by ASK1, luminescence; inhibition, % at 7.44 µM; 0.99% of 22,000 active; in the data active = inhibition above about 35%;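 note: 0% = median of compound wells and 100% = no enzyme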
TruHits interf: counter-screen for ASK1 inhibitors: AlphaScreen optical interference | 20% of 220 active | AlphaScreen TruHits beads, signal interference counterscreen | shares compounds with ASK1 primary | IC50, µM;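 active = IC50 of 10 µM or lower in the counterscreen; inactive = IC50 above 10 µM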;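 note: loss of AlphaScreen light from TruHits beads alone with no ASK1 enzyme present; potency of signal reduction so a low IC50 flags an assay artifact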
Numbers without * were called inactive; i = inactive; nt = no result given. Most compounds without a hit are left out; they make up all but 2.5% or so of the library.

SMILES	ULK1 primary	ASK1 primary	TruHits interf
FC(F)(F)c1ccc(Cn2cnc3c(Nc4ccc5c(c4)OCO5)nc(N4CCN(c5ccccn5)CC4)nc32)cc1	12.4	50.7*	>20
CN(C)c1cccc(Nc2nc(Nc3ccc(N4CCOCC4)cc3)c3[nH]cnc3n2)c1	-3.5	35.6*	i
CN(c1ncccc1CNc1cc(Nc2ccc3[nH]c(=O)oc3c2)ncc1C(F)(F)F)S(C)(=O)=O	39.5	22.6	nt
Cc1cnc(-c2csc3ccccc23)nc1Nc1ccc(N2CCOCC2)cc1	-11.4	42.5*	>20.1
CC(=O)Nc1ccc(Nc2cc(Nc3cccc(N(C)C)c3)ncn2)cc1	1.6	-7.4	nt
CCOC(=O)C(C)(N)Cc1ccc(O)c(O)c1 (stereo unspecified)	-13.3	nt	nt
c1ccc2c(-c3nccc(Nc4ccc(N5CCOCC5)cc4)n3)csc2c1	-7.5	38.1*	>21.8
COc1ccc(CC(=O)Nc2cc(Nc3ccccc3-c3ncco3)c(C(F)(F)F)cn2)cc1	5.2	-0.9	nt
c1nc(Nc2ccc(N3CCOCC3)cc2)c2[nH]c(N3CCN(Cc4ccc5c(c4)OCO5)CC3)nc2n1	41.9	42.9*	>13.8
Cc1ncn(-c2ccc(Nc3nccc(-c4ccc(C#N)c(N5CCOCC5)c4)n3)cc2)n1	-20.4	0.7	nt
Cc1cnc(-c2cccc(N)c2)nc1Nc1ccc(N2CCOCC2)cc1	-9.8	51.4*	>17.8
CN(C)c1cc(F)cc(-c2ccnc(Nc3ccc(-n4cnc(N5CCC(O)CC5)n4)cc3)n2)c1	-32.8	38.6*	>19.2
CNC(=O)c1ncccc1Nc1cc(Nc2ccc(C(=O)N(C)C)cc2OC)ncc1C(F)(F)F	23.6	15.9	nt
NC(=O)c1cc2ccccc2cc1Nc1ccnc(Nc2ccc(N3CCOCC3)cc2)c1	-1.7	36.2*	>19.2
O=C(Nc1ccc(N2CCOCC2)cc1)c1cccc(-n2cc(Nc3cscc3Br)cn2)c1	4.2	7.4	nt
O=C(Cc1cn(-c2ccc(Cl)nn2)c2ccccc12)NCCCN1CCCC1=O	-11.2	-0.7	nt
CC(C)N(CCNc1nc(Nc2ccc(N3CCOCC3)cc2)nc2c1ncn2Cc1ccc(C(F)(F)F)cc1)C(C)C	5.5	18.1	nt
Cn1cc(-c2ccc3cnc(Nc4ccc(-c5ccc(N6CCOCC6)nc5)cc4)nc3c2Cl)cn1	42.7*	37.7*	>19.2
CS(=O)(=O)c1ccc(-c2cn[nH]c2-c2ccc(F)cc2)cc1	-1.1	4.7	nt
O=C(Nc1cnn(-c2cccc(C(=O)O)c2)c1)Nc1ccccc1Cl	-4.3	3.2	nt
COc1ccc(-c2ncn(-c3ccc(Nc4nccc(-c5cc(C#N)cc(N6CCNCC6)c5)n4)cc3)n2)cn1	-387.0	44.6*	>19.2
COc1ccc(/C=C2/SC(=S)N(C)C2=O)cc1[N+](=O)[O-]	-0.4	nt	nt
FC(F)(F)c1ccc(Nc2nccc(Nc3ccc4c(c3)OCO4)n2)cc1	-22.2	12.8	nt
COc1ccc(CCNc2nc(Nc3cnccn3)nc3c2ncn3C2CCCCC2)cc1	15.2	-0.9	nt
CS(=O)(=O)c1cc(-c2ccnc(Nc3ccc(-n4cnc(-c5ccccn5)n4)cc3)n2)cc(N2CCOCC2)c1	-4.7	-11.4	nt
SMILES	ULK1 primary	ASK1 primary	TruHits interf
COc1cc(Nc2nc(Nc3ccc4ncccc4c3)nc3c2ncn3CCN2CCCC2=O)cc(OC)c1OC	-0.9	-22.4	nt
COc1cc(Nc2ccc(N3CCC(C(=O)Nc4ccccc4)CC3)nn2)cc(OC)c1OC	0.9	-0.6	nt
COc1cc2nc(Nc3ccc(N4CCOCC4)cc3)nc(NCc3ccccc3)c2cc1OC	-6.9	41.4*	i
CC(=O)c1cccc(-c2nc(NCc3ccccc3)c3ncn(Cc4ccc(C(F)(F)F)cc4)c3n2)c1	-5.4	46.2*	>19.2
Nc1nc(Nc2ccc(N3CCOCC3)cc2)cc(Nc2ccc3c(c2)OCO3)n1	15.8	37.3*	>16.8
Cc1cnc(-c2ccc(C(N)=O)cc2)nc1Nc1ccc(N2CCOCC2)cc1	29.6	36.2*	>20
Cc1ncn(-c2ccc(Nc3nccc(-c4ccc(C#N)c(N5CCCC(O)C5)c4)n3)cc2)n1 (stereo unspecified)	2.6	12.4	nt
Cc1noc(C)c1-c1nc(Nc2ccccc2)c2ncn(C3CCCCC3)c2n1	7.5	-6.1	nt
CC(C)n1c(Nc2cccc(N(C)C)c2)nc2c(NC3CCN(Cc4ccccc4)CC3)ncnc21	17.5	38.2*	>18.8
OC1CCC(Nc2cc(NCCN3CCOCC3)ncn2)CC1 (stereo unspecified)	-1.0	-3.7	nt
O=C(NCCN1CCOCC1)c1cncc(-c2ccc(N3CCOCC3)nc2)c1	-9.8	-18.9	nt
COc1ccc(-c2ncc(C)c(Nc3ccc(N4CCOCC4)cc3)n2)cn1	2.1	-0.4	nt
Cc1cc(Nc2ccccc2)nc(Nc2cnccn2)n1	2.0	10.0	nt
CC(C)N(CCNc1nc(Nc2cnccn2)nc2nc[nH]c12)C(C)C	1.5	-1.3	nt
N#Cc1cc(-c2ccnc(Nc3cccc(N)c3)n2)ccc1N1CCCC1	41.3	19.4	nt
CC(C)N(CCNC(=O)c1csc(NCc2ccc3c(c2)OCO3)n1)C(C)C	-1.5	-8.5	nt
OC[C@H]1OC(O)[C@H](O)[C@@H](O)[C@H]1O (stereo partly specified)	9.9	nt	nt
Cc1ccc(COC(=O)Nc2ccc(-c3cn[nH]c3)cc2)cc1	-0.8	-1.4	nt
O=C(N/N=C\c1ccc(-c2ccc([N+](=O)[O-])cc2)o1)c1cnccn1	-3.0	nt	nt
NC(=O)c1ccc(-c2nc(NCc3cccc(C(F)(F)F)c3)c3ncn(Cc4ccc(C(F)(F)F)cc4)c3n2)cc1	-6.1	40.5*	>17.3
Fc1cc(-c2ccnc(Nc3ccc(N4CCOCC4)cc3)n2)cc(N2CCN(C3CC3)CC2)c1	56.0*	39.7*	>19.2
CN(C)c1cccc(Nc2cc(Nc3ccccc3)ncn2)c1	-1.3	36.8*	>22.2
Fc1cc(-c2ccnc(Nc3ccc(-c4ncn[nH]4)cc3)n2)cc(N2CCOCC2)c1	-4.7	9.5	nt
FC(F)(F)c1ccc(Cn2cnc3c(NCCN4CCOCC4)nc(N4CCN(Cc5ccc6c(c5)OCO6)CC4)nc32)cc1	-42.1	6.5	nt
Cc1nc(C)n(-c2ccc(Nc3nccc(-c4cccc(-n5nccn5)c4)n3)cc2)n1	-15.3	39.2*	>19.2
SMILES	ULK1 primary	ASK1 primary	TruHits interf
COc1cc(Nc2nc(-c3ccc(C(N)=O)cc3)ncc2C)cc(OC)c1OC	54.6*	61.3*	>19.4
N#C/C(=C\c1cccc(Br)c1)C(=O)Nc1cc([N+](=O)[O-])ccc1F	39.2	nt	nt
Cc1cc(NC2CCN(Cc3ccccc3)CC2)nc(Nc2cccc(N(C)C)c2)n1	20.9	50.0*	8.58*
CC(C)NC(=O)c1cccc(NC(=O)Nc2ccc(-c3ccnc4[nH]ccc34)cc2)c1	23.8	38.6*	>19.2
N[C@H](Cc1ccc(Br)cc1)C(=O)N1CCC(C(=O)Nc2ccncc2)CC1	5.0	-3.4	nt
Cc1ncn(-c2ccc(Nc3nccc(-c4ccc(N5CCC6(CC5)OCCO6)c(C#N)c4)n3)cc2)n1	-0.6	1.3	nt
CC(=O)Nc1ccc(NC(=O)c2cccc(Nc3ccc4ncccc4c3)n2)cc1	27.6	0.9	nt
CNC(=O)c1ccccc1Nc1cc(NC(=O)Cc2ccc(OC)cc2)ncc1C#N	17.6	-7.9	nt
Oc1ccccc1C1OCC(C2CC=CCC2)CO1 (stereo unspecified)	6.7	nt	nt
Cc1nc(C)n(-c2ccc(Nc3nccc(-c4cccc(-n5ccnc5)c4)n3)cc2)n1	-91.8	-72.4	nt
CNC(=O)c1ccccc1Nc1cc(Nc2ncccn2)ncc1C(F)(F)F	18.7	10.1	nt
